Assay [1] deals with Transcription factor E2F1 (Homo sapiens) (UniProt Q01094). The assay can be described thus: ATG_E2F_CIS: Attagene CIS-FACTORIAL HepG2 Assay for human E2F Transcription Factor 1 (AID 2282935). As to conditions: HepG2 Attagene cis-reporter, E2F reporter RNA transcripts; actives raise or lower the signal. The method, boiled down: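 Fluorescent RT-PCR products, digested with HpaI for 2 h at 37 C, are separated by capillary electrophoresis. Source RNA comes from transfected HepG2 cultures treated for 24 h.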
Transcription factor E2F1 (Homo sapiens), sequence (Q01094 whole entry, looked up): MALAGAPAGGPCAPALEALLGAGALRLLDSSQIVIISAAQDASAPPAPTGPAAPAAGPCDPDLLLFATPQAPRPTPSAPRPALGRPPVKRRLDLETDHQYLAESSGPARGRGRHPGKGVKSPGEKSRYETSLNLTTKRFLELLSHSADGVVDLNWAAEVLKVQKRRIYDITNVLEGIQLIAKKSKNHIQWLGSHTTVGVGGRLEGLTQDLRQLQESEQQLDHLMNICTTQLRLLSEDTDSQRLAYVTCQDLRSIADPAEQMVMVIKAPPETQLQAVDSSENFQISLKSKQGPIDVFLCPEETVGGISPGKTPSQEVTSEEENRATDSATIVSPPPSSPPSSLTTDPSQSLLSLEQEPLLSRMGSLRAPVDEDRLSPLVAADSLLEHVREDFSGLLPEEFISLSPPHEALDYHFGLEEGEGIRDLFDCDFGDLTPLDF

Assay [2] can be described thus: ATG_E_Box_CIS: Attagene CIS-FACTORIAL HepG2 Assay for human Enhancer Box (E-box) (AID 2282936). As to conditions: HepG2 E-box cis-reporter transcription, actives raise or lower the signal. The method, boiled down:
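Fluorescent reporter fragments separated by capillary electrophoresis gave the signal; mRNA came from HepG2 cells transfected with cis-element reporters and treated 24 h. Curves fitted bidirectionally relative to DMSO controls.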

Assay [3] can be described thus: ATG_M_61_CIS: Attagene CIS-FACTORIAL HepG2 Assay for M61 Transcription Factor (Internal Marker) (AID 2282937). As to conditions: HepG2 Attagene CIS-FACTORIAL M61 internal marker reporter; actives raise or lower the signal. The method, boiled down:
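Endogenous transcription factor activity in HepG2 is read through transiently transfected cis-element reporter units. After 24 h dosing, RNA undergoes reverse transcription, PCR and primer extension with 6-FAM before capillary electrophoresis; DMSO-referenced bidirectional fit.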

The nature of assay [4]: ATG_EGR_CIS: Attagene CIS-FACTORIAL HepG2 Assay for human Early Growth Response 1 (EGR1) (AID 2282938). As to conditions: HepG2 Attagene CIS-FACTORIAL EGR reporter mRNA; actives raise or lower the signal. The method, boiled down:
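Activity is taken as induction or loss of reporter mRNA versus DMSO, fitted bidirectionally. Transcripts from cis-regulated reporter units in transiently transfected HepG2 were measured after 24 h by RT-PCR with capillary electrophoresis.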

Assay [5] in a line: ATG_M_19_CIS: Attagene CIS-FACTORIAL HepG2 Assay for M19 Transcription Factor (Internal Marker) (AID 2282939). As to conditions: HepG2 Attagene CIS-FACTORIAL M19 internal marker reporter; actives raise or lower the signal. The method, boiled down: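 HepG2 cells transiently transfected with cis-regulated multiplexed reporter units, dosed 24 h. Reporter mRNA quantified by RT-PCR and capillary electrophoresis; internal background marker fitted bidirectionally versus DMSO.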

Assay [6] in a line: ATG_ERE_CIS: Attagene CIS-FACTORIAL HepG2 Assay for Estrogen Response Element (ERE) (AID 2282940). As to conditions: HepG2 ERE cis-reporter, Attagene RNA transcript; actives raise or lower the signal. Put shortly: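 HepG2 cells transiently transfected with multiplexed cis-element reporter units, measuring endogenous transcription factor activity; ERE reporter mRNA quantified after 24 h exposure by RT-PCR, fluorescent labelling, HpaI digestion and capillary electrophoresis. Bidirectional change versus DMSO.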

Assay [7] addresses Hepatocyte nuclear factor 3-beta (Homo sapiens) (UniProt Q9Y261). The assay can be described thus: ATG_FoxA2_CIS: Attagene CIS-FACTORIAL HepG2 Assay for human Forkhead box A2 (FOXA2) (AID 2282942). As to conditions: HepG2 cis-reporter transcription factor activity, 24 h; actives raise or lower the signal. Put shortly:
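Reporter transcript induction is measured by fluorescence after capillary electrophoresis of RT-PCR products from HepG2 cells exposed 24 h. Cis-regulated reporter units report endogenous factor activity; curves fitted both directions against DMSO.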

A short description of assay [8]: ATG_FoxO_CIS: Attagene CIS-FACTORIAL HepG2 Assay for human Forkhead box O (FoxO) (AID 2282943). As to conditions: HepG2 Attagene cis-reporter, FoxO element, mRNA; actives raise or lower the signal. Put shortly: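 Human hepatoma HepG2 cells carry transiently introduced reporter transcription units controlled by cis promoter elements. Chemical treatment lasted 24 h, and mRNA signal was compared with DMSO.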

A short description of assay [9]: ATG_GATA_CIS: Attagene CIS-FACTORIAL HepG2 Assay for human GATA Binding Protein (AID 2282944). As to conditions: HepG2 GATA cis-element reporter, Attagene multiplex mRNA; actives raise or lower the signal. The method, boiled down: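 HepG2 cells transiently transfected with multiplexed cis-element reporter units measure endogenous GATA activity; after 24 h compound exposure, reporter mRNA quantified by RT-PCR and capillary electrophoresis. Changes fitted in both directions vs DMSO.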

Assay [10] can be described thus: ATG_GLI_CIS: Attagene CIS-FACTORIAL HepG2 Assay for human Zinc Finger Protein GLI1 (AID 2282945). As to conditions: HepG2, Attagene cis-factorial reporter mRNA, GLI element; actives raise or lower the signal. The method, boiled down:
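Bidirectional curve fits relative to DMSO, using reporter mRNA levels from RT-PCR plus capillary electrophoresis. Cells were HepG2 transiently carrying cis-regulated reporter constructs, harvested 24 h after dosing.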

A short description of assay [11]: ATG_GRE_CIS: Attagene CIS-FACTORIAL HepG2 Assay for human Glucocorticoid Response Elements (GRE) (AID 2282947). As to conditions: HepG2 GRE cis-reporter, Attagene multiplex mRNA; actives raise or lower the signal. Put shortly: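 Multiplexed cis-reporter mRNA induction, HepG2, 24 h post-dose. RT-PCR, FAM-labelled, HpaI-digested amplicons by CE. Bidirectional fit vs DMSO.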

Assay [12] in a line: ATG_ISRE_CIS: Attagene CIS-FACTORIAL HepG2 Assay for human Interferon Regulatory Factor 1 (IRF1) binding to an Interferon-Stimulated Response Element (ISRE) (AID 2282948). As to conditions: HepG2 ISRE cis-reporter (Attagene), mRNA transcription readout; actives raise or lower the signal. The method, boiled down:
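Signal reflects induction or loss of ISRE-linked reporter mRNA in transiently transfected HepG2 cells after a 24 h treatment, detected by fluorescent RT-PCR fragments on capillary electrophoresis and normalised to DMSO.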

The nature of assay [13]: ATG_M_06_CIS: Attagene CIS-FACTORIAL HepG2 Assay for M06 Transcription Factor (Internal Marker) (AID 2282950). As to conditions: HepG2 Attagene CIS-FACTORIAL M06 internal marker reporter; actives raise or lower the signal. Put shortly: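 Internal background marker within multiplexed cis-reporter HepG2 system. Cells transiently transfected, dosed 24 h; reporter mRNA measured by RT-PCR, HpaI digestion and capillary electrophoresis. Bidirectional fit relative to DMSO.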

Assay [14] has as its target Hypoxia-inducible factor 1-alpha (Homo sapiens) (UniProt Q16665). The assay can be described thus: ATG_HIF1a_CIS: Attagene CIS-FACTORIAL HepG2 Assay for human Hypoxia Inducible Factor 1 (HIF1A) (AID 2282951). As to conditions: HepG2 Attagene cis-factorial HIF1a reporter transcription; actives raise or lower the signal. The method, boiled down: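 Fluorescence intensity of capillary-separated, 6-FAM-labelled reporter amplicons gives mRNA induction in HepG2 cells carrying transfected cis-promoter reporter units; cells exposed 24 h, responses fitted up or down from DMSO.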

The target of assay [15] is Hepatocyte nuclear factor 6 (Homo sapiens) (UniProt Q9UBC0). The assay can be described thus: ATG_HNF6_CIS: Attagene CIS-FACTORIAL HepG2 Assay for human Hepatocyte Nuclear Factor 6 (HNF6) (AID 2282952). As to conditions: HepG2 Attagene cis-factorial HNF6 reporter transcription; actives raise or lower the signal. The method, boiled down:
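Endogenous factor activity read in transiently transfected HepG2 via promoter-regulated reporter transcripts. RNA harvested 24 h post-dosing, reverse-transcribed, PCR-amplified, FAM-labelled, HpaI-digested and resolved by capillary electrophoresis; fitted in both directions against DMSO.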

The target of assay [16] is Heat shock factor protein 1 (Homo sapiens) (UniProt Q00613). Kind of assay: ATG_HSE_CIS: Attagene CIS-FACTORIAL HepG2 Assay for human Heat Shock Transcription Factor 1 (HSE) (AID 2282953). As to conditions: HepG2 HSE cis-reporter, Attagene RNA transcription; actives raise or lower the signal. Put shortly: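 HepG2 cells transfected with cis-promoter reporter units sensing endogenous transcription factor activity; reporter mRNA quantified 24 h post-dose by RT-PCR and capillary electrophoresis of 6-FAM-labelled products. Bidirectional fitting against DMSO.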
Heat shock factor protein 1 (Homo sapiens), sequence (Q00613 whole entry, looked up): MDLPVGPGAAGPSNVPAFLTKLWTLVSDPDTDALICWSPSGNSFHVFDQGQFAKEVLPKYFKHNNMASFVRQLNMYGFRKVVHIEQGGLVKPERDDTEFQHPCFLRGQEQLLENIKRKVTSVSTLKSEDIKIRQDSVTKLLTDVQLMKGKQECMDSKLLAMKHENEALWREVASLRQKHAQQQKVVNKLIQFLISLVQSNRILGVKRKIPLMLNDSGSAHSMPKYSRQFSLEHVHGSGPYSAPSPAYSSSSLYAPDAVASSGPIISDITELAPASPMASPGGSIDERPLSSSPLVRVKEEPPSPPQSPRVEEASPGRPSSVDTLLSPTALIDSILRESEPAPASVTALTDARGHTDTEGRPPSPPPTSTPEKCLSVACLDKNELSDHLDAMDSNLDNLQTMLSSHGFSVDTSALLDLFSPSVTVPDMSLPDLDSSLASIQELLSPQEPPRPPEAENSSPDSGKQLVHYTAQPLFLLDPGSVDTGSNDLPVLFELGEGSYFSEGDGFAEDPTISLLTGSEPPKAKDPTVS

A short description of assay [17]: ATG_PBREM_CIS: Attagene CIS-FACTORIAL HepG2 Assay for human Phenobarbital-responsive Enhancer Module (PBREM) (AID 2282955). As to conditions: HepG2 PBREM cis-reporter, Attagene multiplexed transcription; actives raise or lower the signal. The method, boiled down: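 Cells were transfected with cis-element reporter units and treated for 24 h, after which RNA was extracted and reporter transcripts measured by RT-PCR and capillary electrophoresis.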

Assay [18] in a line: ATG_MRE_CIS: Attagene CIS-FACTORIAL HepG2 Assay for human Metal Responsive Element (MRE) (AID 2282954). As to conditions: HepG2 MRE cis-reporter transcription, Attagene multiplex; actives raise or lower the signal. Put shortly:
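Multiplexed cis-reporter assay in human HepG2 liver cells, 24 h incubation with test chemical. Reporter transcripts measured by RT-PCR and capillary electrophoresis; values from bidirectional curve fitting versus DMSO.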

Assay [19] in a line: ATG_M_32_CIS: Attagene CIS-FACTORIAL HepG2 Assay for M32 Transcription Factor (Internal Marker) (AID 2282949).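 Note: background control marker of the multiplexed CIS panel rather than a real target.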 As to conditions: HepG2 Attagene cis-factorial M32 reporter, mRNA; actives raise or lower the signal. Put shortly:
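Transient MRTU transfection of HepG2; 24 h compound treatment; TriZol RNA, oligo(dT) RT, reporter PCR, 6-FAM primer extension, HpaI cut, CE. Gain/loss of signal vs DMSO.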

Each structure is given as a SMILES string. The source made the active and inactive calls. Rule for the calls: active = hit-call score of the fitted dose curve at least 0.9, where 1 is the maximum; inactive = score below 0.9.

A word on the AC50: it is the midpoint of the concentration-response curve, whichever way the signal moves.

Hepatocyte nuclear factor 6 (Homo sapiens), sequence (Q9UBC0 whole entry, looked up): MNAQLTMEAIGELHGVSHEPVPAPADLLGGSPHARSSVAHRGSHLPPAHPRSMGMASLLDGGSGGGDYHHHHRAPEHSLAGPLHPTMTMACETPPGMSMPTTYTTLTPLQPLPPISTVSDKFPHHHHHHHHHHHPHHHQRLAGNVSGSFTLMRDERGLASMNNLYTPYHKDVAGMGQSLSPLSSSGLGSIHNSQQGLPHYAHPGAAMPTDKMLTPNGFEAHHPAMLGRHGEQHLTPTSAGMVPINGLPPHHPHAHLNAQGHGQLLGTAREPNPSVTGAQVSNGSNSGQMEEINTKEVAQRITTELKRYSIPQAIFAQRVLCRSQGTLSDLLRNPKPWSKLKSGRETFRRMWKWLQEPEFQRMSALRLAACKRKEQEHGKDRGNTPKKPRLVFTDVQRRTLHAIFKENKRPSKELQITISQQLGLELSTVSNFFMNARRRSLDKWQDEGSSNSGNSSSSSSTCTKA
Hepatocyte nuclear factor 3-beta (Homo sapiens), sequence (Q9Y261 whole entry, looked up): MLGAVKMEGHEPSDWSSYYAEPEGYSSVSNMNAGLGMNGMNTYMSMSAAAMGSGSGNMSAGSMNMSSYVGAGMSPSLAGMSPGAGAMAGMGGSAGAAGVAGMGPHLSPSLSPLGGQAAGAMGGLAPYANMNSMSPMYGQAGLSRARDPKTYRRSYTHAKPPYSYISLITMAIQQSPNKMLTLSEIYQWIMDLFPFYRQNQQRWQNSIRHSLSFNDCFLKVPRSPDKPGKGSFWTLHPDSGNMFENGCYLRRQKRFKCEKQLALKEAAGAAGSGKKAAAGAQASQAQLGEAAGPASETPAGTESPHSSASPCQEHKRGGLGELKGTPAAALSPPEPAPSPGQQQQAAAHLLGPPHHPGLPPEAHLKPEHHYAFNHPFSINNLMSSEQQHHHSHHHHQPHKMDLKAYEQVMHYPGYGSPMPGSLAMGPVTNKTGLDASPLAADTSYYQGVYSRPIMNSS
Hypoxia-inducible factor 1-alpha (Homo sapiens), sequence (Q16665 whole entry, looked up): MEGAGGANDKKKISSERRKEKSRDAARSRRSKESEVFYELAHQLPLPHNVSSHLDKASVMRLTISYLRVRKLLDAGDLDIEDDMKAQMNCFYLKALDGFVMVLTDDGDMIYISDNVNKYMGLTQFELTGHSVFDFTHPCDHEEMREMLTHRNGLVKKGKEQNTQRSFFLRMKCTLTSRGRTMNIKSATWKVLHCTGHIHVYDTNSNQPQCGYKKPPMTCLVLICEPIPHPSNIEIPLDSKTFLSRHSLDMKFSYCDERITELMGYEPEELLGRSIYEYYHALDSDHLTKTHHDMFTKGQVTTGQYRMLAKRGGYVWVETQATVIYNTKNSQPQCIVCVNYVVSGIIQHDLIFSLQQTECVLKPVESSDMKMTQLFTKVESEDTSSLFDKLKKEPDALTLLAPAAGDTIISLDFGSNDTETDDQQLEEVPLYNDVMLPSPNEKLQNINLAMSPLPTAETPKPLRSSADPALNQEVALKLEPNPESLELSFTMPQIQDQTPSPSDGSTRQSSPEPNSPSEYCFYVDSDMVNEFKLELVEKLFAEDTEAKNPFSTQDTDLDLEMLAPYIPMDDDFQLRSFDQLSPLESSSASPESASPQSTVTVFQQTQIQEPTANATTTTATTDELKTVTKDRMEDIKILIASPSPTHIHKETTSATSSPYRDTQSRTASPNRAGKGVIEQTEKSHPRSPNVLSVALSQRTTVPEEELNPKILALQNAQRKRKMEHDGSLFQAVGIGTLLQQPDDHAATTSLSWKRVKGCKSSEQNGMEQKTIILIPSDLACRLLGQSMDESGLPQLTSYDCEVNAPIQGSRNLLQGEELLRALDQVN

Regarding `O=S(=O)(O)c1ccc(N=Nc2c(O)ccc3cc(S(=O)(=O)O)ccc23)cc1`, the outcome in assay [1], in assay [2], in assay [3], in assay [4], in [5] and in [6] was inactive. Also, the outcome in assay [7], in assay [8], in [9], in assay [10], in [11] and in assay [12] was inactive. Besides, the call in assay [13], in assay [14], in assay [15], in assay [16] and in assay [17] was inactive.
With `C=CCc1cc(S(=O)(=O)c2ccc(O)c(CC=C)c2)ccc1O`, the result in assay [1], in assay [3], in assay [5], in [7], in [8] and in assay [9] was inactive. Also, the outcome in [10], in [11], in assay [12], in assay [13], in assay [14] and in [15] was inactive. Moreover, in assay [17], the outcome was inactive. Besides, the concentration at half-maximal activity (AC50) is 55.6 µM (active) in assay [2]; 45.8 µM (active) in [4]; 1.12 µM (active) in [6]; 54.7 µM (active) in assay [16]; 47 µM (active) in [18].
Take `CCCCCCCC1CCC(=O)O1` (stereo unspecified): the result in assay [1], in assay [2], in assay [3], in [4], in assay [5] and in assay [6] was inactive. Also, the outcome in assay [7], in assay [8], in assay [9], in [10], in assay [11] and in [12] was inactive. The compound was classed as inactive in [13], in assay [14], in assay [16] and in assay [17].
Turning to `Cn1c(=O)c2[nH]cnc2n(C)c1=O`, the compound was called inactive in assay [1], in assay [2], in assay [3], in [4], in assay [5] and in assay [6]. Further, the result in assay [7], in assay [8], in assay [9], in assay [10], in assay [12] and in [19] was inactive. Further, the compound was classed as inactive in assay [13], in assay [15] and in assay [16].
Take `CC(C)CC(C)O` (stereo unspecified): the call in [1], in assay [2], in [3], in [4], in assay [5] and in assay [6] was inactive. Moreover, the call in assay [7], in assay [8], in assay [9], in [10], in [12] and in assay [13] was inactive. The compound was classed as inactive in assay [14], in assay [16], in assay [18] and in assay [17].
With `O=C(O)CO`, the compound was classed as inactive in [1], in [2], in assay [3], in assay [4], in assay [5] and in assay [6]. Also, the compound was classed as inactive in assay [7], in assay [8], in assay [9], in [10], in [12] and in assay [19]. Moreover, the compound was classed as inactive in assay [13], in assay [14], in [15], in assay [16], in assay [18] and in [17].
Turning to `Cc1ccc(S(=O)(=O)NC(=O)NN2CCCCCC2)cc1`, the call in assay [1], in assay [2], in [3], in assay [4], in [5] and in assay [6] was inactive. Also, the compound was called inactive in assay [7], in [8], in [9], in assay [10], in assay [11] and in assay [12]. The compound was called inactive in assay [19], in assay [13], in assay [16] and in assay [17].

Values taken from PubChem BioAssay (EPA / NIEHS).
